Measurements published in the supplement of paper PMC10849652.
Of roughly 7,900 targets only a part is listed; those with a hit were picked by preference. About 0.6% of all pairs of compound and target were hits.

Columns and labels:
Assay in all cases: log2 fold change, soluble protein after heating vs DMSO (PISA); higher = thermal stabilisation; K562 cells, 10 uM, 30 min; active = over 0.2 and 3.5 SD of the protein, either way, in both replicates (recomputed)
[1] = compound: COC1=CC=C(C=C1)CN2C=CC3=C2C=C(C=C3)C(=O)NO
Method in brief: (§1)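 Soluble protein was defined as the supernatant after 21,000xg for 90 min. It came from K562 cells at 2×10^6 cells/mL given 10 μM compound for 30 min, heated in aliquots for 3 min across 48°C-58°C, pooled, and extracted in PBS with 0.5% NP-40 at 4°C, and was quantified by TMTpro 16plex LC-MS/MS with equalised channel sums. Thermal stability against control samples, from duplicates, is reported as log2 fold change.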

filanesib = compound: CON(C)C(=O)N1N=C(c2cc(F)ccc2F)S[C@@]1(CCCN)c1ccccc1 [filanesib]
Method in brief: as §1

zotarolimus = compound: CO[C@H]1C[C@@H]2CC[C@@H](C)[C@@](O)(O2)C(=O)C(=O)N2CCCC[C@H]2C(=O)O[C@H]([C@H](C)C[C@@H]2CC[C@H](n3cnnn3)[C@H](OC)C2)CC(=O)[C@H](C)/C=C(\C)[C@@H](O)[C@@H](OC)C(=O)[C@H](C)C[C@H](C)/C=C/C=C/C=C/1C [zotarolimus]
Method in brief: as §1

idasanutlin = compound: COc1cc(C(=O)O)ccc1NC(=O)[C@@H]1N[C@@H](CC(C)(C)C)[C@](C#N)(c2ccc(Cl)cc2F)[C@H]1c1cccc(Cl)c1F [idasanutlin]
Method in brief: as §1

alisertib = compound: COc1cc(Nc2ncc3c(n2)-c2ccc(Cl)cc2C(c2c(F)cccc2OC)=NC3)ccc1C(=O)O [alisertib]
Method in brief: as §1

[2] = compound: COc1cc2nc(-c3cc(F)ccc3O)nc(N[C@@H]3CNC[C@H]3C(C)(C)O)c2cc1OC
Method in brief: as §1

gefitinib = compound: COc1cc2ncnc(Nc3ccc(F)c(Cl)c3)c2cc1OCCCN1CCOCC1 [gefitinib]
Method in brief: as §1

[3] = compound: COc1cccc2cc(-c3nc([C@H]4CC[C@H](C(=O)O)CC4)n4ncnc(N)c34)[nH]c12
Method in brief: as §1

lapatinib = compound: CS(=O)(=O)CCNCc1ccc(-c2ccc3ncnc(Nc4ccc(OCc5cccc(F)c5)c(Cl)c4)c3c2)o1 [lapatinib]
Method in brief: as §1

pictilisib = compound: CS(=O)(=O)N1CCN(Cc2cc3nc(-c4cccc5[nH]ncc45)nc(N4CCOCC4)c3s2)CC1 [pictilisib]
Method in brief: as §1

Measured: log2 fold change

PMM2 (UniProt O15305)
Sequence of UniProt O15305 (O15305 whole entry, looked up): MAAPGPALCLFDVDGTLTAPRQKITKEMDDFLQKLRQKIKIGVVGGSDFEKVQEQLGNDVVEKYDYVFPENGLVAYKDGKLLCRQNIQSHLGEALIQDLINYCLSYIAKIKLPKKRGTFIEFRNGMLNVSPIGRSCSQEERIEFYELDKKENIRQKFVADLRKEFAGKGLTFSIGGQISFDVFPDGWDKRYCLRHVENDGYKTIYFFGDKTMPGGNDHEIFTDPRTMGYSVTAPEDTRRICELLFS
inactive: [1] -0.054 | filanesib -0.014 | zotarolimus -0.01 | idasanutlin 0.011 | alisertib 0.009 | [2] 0.071 | gefitinib 0.016 | [3] 0.034 | lapatinib -0.088 | pictilisib -0.113

PDCD4 (UniProt Q53EL6)
Sequence of UniProt Q53EL6 (Q53EL6 whole entry, looked up): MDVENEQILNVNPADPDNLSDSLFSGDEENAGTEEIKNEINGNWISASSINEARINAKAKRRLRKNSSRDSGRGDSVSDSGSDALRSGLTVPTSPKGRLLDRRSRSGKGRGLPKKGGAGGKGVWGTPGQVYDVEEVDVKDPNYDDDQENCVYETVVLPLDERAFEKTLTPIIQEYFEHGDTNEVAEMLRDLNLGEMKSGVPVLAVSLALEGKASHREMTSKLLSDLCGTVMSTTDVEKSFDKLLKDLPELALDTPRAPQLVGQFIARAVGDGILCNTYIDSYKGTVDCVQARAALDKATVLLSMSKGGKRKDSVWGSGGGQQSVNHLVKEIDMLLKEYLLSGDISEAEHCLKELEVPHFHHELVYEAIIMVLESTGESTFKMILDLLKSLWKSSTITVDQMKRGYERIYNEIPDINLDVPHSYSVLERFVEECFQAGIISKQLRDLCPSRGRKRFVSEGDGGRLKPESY
inactive: [1] 0.055 | filanesib -0.153 | zotarolimus 0.251 | idasanutlin -0.161 | alisertib -0.025 | [2] 0.018 | gefitinib 0.057 | [3] 0.16 | lapatinib 0.032 | pictilisib 0.083

PIR (UniProt O00625)
inactive: filanesib 0.015 | zotarolimus 0.011 | idasanutlin 0.033 | alisertib -0.038 | [2] 0.085 | gefitinib 0.061 | [3] 0.011 | lapatinib 0.018 | pictilisib 0.077
active: [1] -0.338

PCNT (UniProt O95613)
inactive: [1] -0.228 | filanesib 0.006 | zotarolimus -0.001 | idasanutlin 0.075 | alisertib 0.02 | [2] 0.055 | gefitinib 0.085 | [3] 0.257 | lapatinib -0.174 | pictilisib 0.285

PRIM1 (UniProt P49642)
inactive: [1] 0.04 | filanesib 0.001 | zotarolimus 0.073 | idasanutlin -0.06 | alisertib 0.052 | [2] -0.012 | gefitinib 0.011 | [3] -0.053 | lapatinib 0.007 | pictilisib 0.021

PRUNE1 (UniProt Q86TP1)
Sequence of UniProt Q86TP1 (Q86TP1 whole entry, looked up): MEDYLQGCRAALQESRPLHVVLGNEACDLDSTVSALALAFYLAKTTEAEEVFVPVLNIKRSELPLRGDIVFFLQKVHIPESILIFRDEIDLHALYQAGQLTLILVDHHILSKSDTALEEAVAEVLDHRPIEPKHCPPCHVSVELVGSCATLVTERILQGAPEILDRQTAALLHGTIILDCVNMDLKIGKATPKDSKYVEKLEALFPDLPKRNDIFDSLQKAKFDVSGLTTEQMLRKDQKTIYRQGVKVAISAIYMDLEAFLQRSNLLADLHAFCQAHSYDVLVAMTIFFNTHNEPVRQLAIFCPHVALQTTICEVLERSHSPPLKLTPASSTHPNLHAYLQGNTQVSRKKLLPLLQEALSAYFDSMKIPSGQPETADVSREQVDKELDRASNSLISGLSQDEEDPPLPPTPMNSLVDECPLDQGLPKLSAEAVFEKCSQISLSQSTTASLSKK
inactive: [1] -0.083 | filanesib -0.047 | zotarolimus 0.026 | idasanutlin 0.023 | alisertib 0.091 | [2] 0.059 | gefitinib 0.006 | [3] -0.007 | lapatinib -0.038 | pictilisib 0.072

PC (UniProt P11498)
inactive: [1] 0.05 | filanesib 0.08 | zotarolimus -0.04 | alisertib -0.039 | [2] 0.14 | gefitinib 0.024 | [3] 0.014 | lapatinib -0.011 | pictilisib 0.09
active: idasanutlin -0.372

PECAM1 (UniProt P16284)
inactive: [1] 0.018 | filanesib 0.114 | zotarolimus -0.002 | idasanutlin -0.029 | alisertib -0.053 | [2] 0.025 | gefitinib 0.02 | [3] 0.063 | lapatinib -0.021 | pictilisib 0.12

PRIM2 (UniProt P49643)
inactive: [1] 0.044 | filanesib -0.139 | zotarolimus -0.132 | idasanutlin 0.03 | alisertib -0.042 | [2] 0.063 | gefitinib 0.069 | [3] -0.033 | lapatinib -0.005 | pictilisib 0.086

PSMD8 (UniProt P48556)
inactive: [1] -0.046 | filanesib 0.055 | zotarolimus -0.016 | idasanutlin 0.015 | alisertib -0.097 | [2] -0.038 | gefitinib -0.022 | [3] -0.061 | lapatinib 0.066 | pictilisib 0.097

POLR2A (UniProt P24928)
active: [2] 0.258
inactive: [1] -0.005 | filanesib -0.021 | zotarolimus -0.026 | idasanutlin -0.054 | alisertib 0.001 | gefitinib 0.015 | [3] 0.042 | lapatinib 0 | pictilisib 0.05

PARL (UniProt Q9H300)
inactive: [1] -0.061 | filanesib -0.091 | zotarolimus -0.034 | idasanutlin -0.068 | alisertib -0.016 | [2] -0.2 | gefitinib 0.038 | [3] 0.08 | lapatinib 0.04 | pictilisib 0.011

PYGL (UniProt P06737)
inactive: [1] -0.028 | filanesib 0.043 | zotarolimus -0.007 | idasanutlin -0.015 | alisertib -0.03 | [2] 0.095 | gefitinib -0.013 | [3] 0.051 | lapatinib -0.075 | pictilisib -0.122

PSMD1 (UniProt Q99460)
inactive: [1] 0.009 | filanesib -0.002 | zotarolimus 0.011 | idasanutlin -0.005 | alisertib -0.126 | [2] -0.077 | gefitinib -0.046 | [3] -0.056 | lapatinib 0.069 | pictilisib -0.052

PRKAB2 (UniProt O43741)
Sequence of UniProt O43741 (O43741 whole entry, looked up): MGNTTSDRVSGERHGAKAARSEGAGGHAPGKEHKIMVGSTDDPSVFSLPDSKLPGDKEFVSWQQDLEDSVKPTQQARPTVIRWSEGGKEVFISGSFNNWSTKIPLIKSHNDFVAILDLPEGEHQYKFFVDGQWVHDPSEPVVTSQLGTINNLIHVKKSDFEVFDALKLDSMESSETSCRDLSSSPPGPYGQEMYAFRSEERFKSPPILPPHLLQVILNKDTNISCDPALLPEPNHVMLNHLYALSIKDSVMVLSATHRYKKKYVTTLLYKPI
inactive: [1] 0.038 | filanesib -0.167 | zotarolimus 0.109 | idasanutlin 0.14 | alisertib 0.053 | [2] -0.074 | gefitinib 0.004 | [3] 0.057 | lapatinib 0.131 | pictilisib 0.111

PSMC5 (UniProt P62195)
Sequence of UniProt P62195 (P62195 whole entry, looked up): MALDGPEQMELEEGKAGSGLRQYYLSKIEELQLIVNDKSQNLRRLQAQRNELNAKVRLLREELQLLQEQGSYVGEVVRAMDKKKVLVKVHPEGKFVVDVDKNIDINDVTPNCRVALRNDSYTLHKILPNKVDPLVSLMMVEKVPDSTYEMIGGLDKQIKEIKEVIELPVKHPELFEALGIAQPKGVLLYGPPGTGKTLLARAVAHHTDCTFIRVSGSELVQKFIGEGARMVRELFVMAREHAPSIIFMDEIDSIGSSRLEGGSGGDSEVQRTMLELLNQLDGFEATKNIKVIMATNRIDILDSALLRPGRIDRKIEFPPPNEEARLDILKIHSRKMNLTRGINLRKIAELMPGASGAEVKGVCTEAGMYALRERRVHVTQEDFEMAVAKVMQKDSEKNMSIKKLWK
inactive: [1] -0.024 | filanesib 0.037 | zotarolimus -0.018 | idasanutlin 0 | alisertib -0.019 | [2] -0.053 | gefitinib -0.025 | [3] -0.031 | lapatinib 0.052 | pictilisib -0.05

PGM3 isoform 4 (UniProt O95394)
Sequence of UniProt O95394 (O95394 whole entry, looked up): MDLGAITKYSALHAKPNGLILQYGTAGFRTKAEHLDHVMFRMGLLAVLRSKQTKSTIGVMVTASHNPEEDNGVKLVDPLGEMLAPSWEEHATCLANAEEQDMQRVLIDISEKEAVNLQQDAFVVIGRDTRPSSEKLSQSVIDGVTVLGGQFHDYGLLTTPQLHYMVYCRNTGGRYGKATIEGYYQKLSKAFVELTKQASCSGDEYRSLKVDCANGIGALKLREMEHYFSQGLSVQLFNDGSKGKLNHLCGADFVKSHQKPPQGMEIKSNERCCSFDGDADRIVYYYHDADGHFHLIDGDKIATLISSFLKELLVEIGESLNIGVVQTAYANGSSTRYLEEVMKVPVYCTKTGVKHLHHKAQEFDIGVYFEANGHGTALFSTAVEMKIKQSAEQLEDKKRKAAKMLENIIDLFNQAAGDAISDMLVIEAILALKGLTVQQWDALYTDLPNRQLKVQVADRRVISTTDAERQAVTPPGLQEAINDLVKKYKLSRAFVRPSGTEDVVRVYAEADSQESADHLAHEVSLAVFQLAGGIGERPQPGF
inactive: [1] 0.052 | filanesib -0.135 | zotarolimus 0.007 | idasanutlin -0.079 | alisertib -0.007 | [2] 0 | gefitinib -0.028 | [3] -0.01 | lapatinib -0.014 | pictilisib -0.047

PIK3CB (UniProt P42338)
active: pictilisib 0.258
inactive: [1] 0.063 | filanesib 0.007 | zotarolimus 0.042 | idasanutlin -0.041 | alisertib 0.003 | [2] 0.02 | gefitinib 0.048 | [3] 0.01 | lapatinib 0.001

POTEI (UniProt P0CG38)
Sequence of UniProt P0CG38 (P0CG38 whole entry, looked up): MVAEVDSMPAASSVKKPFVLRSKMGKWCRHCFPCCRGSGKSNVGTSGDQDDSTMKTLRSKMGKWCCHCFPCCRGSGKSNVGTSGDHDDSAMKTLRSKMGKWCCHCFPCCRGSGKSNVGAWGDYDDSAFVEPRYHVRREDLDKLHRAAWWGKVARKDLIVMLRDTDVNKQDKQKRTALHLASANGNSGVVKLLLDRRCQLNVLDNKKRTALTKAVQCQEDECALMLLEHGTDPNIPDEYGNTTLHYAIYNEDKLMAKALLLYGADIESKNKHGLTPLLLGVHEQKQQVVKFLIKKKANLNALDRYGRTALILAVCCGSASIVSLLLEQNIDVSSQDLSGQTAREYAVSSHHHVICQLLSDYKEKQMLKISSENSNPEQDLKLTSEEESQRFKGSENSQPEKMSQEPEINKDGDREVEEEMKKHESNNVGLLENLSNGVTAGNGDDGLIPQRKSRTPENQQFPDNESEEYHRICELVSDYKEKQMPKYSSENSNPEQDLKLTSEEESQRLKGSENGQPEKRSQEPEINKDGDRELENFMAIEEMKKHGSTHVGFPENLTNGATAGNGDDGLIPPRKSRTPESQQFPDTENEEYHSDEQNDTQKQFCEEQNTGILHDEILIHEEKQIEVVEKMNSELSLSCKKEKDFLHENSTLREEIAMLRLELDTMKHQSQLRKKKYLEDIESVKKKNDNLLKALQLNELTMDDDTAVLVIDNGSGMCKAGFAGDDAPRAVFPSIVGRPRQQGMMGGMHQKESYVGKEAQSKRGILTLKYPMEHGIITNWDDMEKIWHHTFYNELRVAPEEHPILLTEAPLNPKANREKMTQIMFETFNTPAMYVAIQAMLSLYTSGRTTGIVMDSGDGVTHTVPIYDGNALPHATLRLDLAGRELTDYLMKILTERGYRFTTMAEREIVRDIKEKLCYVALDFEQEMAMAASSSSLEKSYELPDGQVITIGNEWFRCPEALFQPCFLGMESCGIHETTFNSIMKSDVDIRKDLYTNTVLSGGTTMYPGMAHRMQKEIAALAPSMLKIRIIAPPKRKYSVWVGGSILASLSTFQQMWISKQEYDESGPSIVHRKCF
inactive: [1] 0.033 | filanesib 0.04 | zotarolimus 0.025 | idasanutlin -0.007 | alisertib 0.037 | [2] -0.003 | gefitinib 0.015 | [3] 0.067 | lapatinib -0.006 | pictilisib 0.012

PSPC1 (UniProt Q8WXF1)
Sequence of UniProt Q8WXF1 (Q8WXF1 whole entry, looked up): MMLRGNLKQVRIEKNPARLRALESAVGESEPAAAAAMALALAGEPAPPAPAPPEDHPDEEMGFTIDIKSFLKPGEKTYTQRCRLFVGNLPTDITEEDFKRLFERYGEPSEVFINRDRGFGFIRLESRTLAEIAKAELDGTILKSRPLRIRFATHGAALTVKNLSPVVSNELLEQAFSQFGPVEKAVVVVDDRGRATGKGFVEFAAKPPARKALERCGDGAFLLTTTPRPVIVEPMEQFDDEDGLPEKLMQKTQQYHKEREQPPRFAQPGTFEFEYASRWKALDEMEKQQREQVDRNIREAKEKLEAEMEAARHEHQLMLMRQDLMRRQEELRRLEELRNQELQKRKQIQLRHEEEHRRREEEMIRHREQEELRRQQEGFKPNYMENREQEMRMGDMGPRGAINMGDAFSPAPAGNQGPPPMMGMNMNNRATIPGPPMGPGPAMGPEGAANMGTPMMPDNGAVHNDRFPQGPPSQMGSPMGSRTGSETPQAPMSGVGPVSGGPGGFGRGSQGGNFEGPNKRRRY
inactive: [1] 0.008 | filanesib 0.048 | zotarolimus 0.026 | idasanutlin 0.03 | alisertib -0.084 | [2] -0.146 | gefitinib 0.061 | [3] -0.042 | lapatinib 0.152 | pictilisib -0.081

PSMD6 (UniProt Q15008)
inactive: [1] -0.02 | filanesib 0.042 | zotarolimus 0.017 | idasanutlin -0.013 | alisertib -0.091 | [2] -0.062 | gefitinib -0.021 | [3] -0.045 | lapatinib 0.102 | pictilisib -0.036

PMM1 (UniProt Q92871)
inactive: [1] -0.084 | filanesib 0.021 | zotarolimus -0.003 | idasanutlin 0.022 | alisertib -0.039 | [2] 0.124 | gefitinib 0.16 | [3] 0.022 | lapatinib -0.02 | pictilisib -0.17

PRMT7 (UniProt Q9NVM4)
inactive: [1] -0.174 | filanesib -0.072 | zotarolimus -0.008 | idasanutlin -0.004 | alisertib -0.073 | [2] -0.037 | gefitinib 0.05 | [3] -0.018 | lapatinib 0.026 | pictilisib -0.009

PRKAA1 isoform 2 (UniProt Q13131)
inactive: [1] 0.029 | filanesib -0.043 | zotarolimus -0.007 | idasanutlin 0.013 | alisertib -0.047 | [2] -0.014 | gefitinib 0.004 | [3] 0.016 | lapatinib -0.008 | pictilisib -0.03

PPID (UniProt Q08752)
Sequence of UniProt Q08752 (Q08752 whole entry, looked up): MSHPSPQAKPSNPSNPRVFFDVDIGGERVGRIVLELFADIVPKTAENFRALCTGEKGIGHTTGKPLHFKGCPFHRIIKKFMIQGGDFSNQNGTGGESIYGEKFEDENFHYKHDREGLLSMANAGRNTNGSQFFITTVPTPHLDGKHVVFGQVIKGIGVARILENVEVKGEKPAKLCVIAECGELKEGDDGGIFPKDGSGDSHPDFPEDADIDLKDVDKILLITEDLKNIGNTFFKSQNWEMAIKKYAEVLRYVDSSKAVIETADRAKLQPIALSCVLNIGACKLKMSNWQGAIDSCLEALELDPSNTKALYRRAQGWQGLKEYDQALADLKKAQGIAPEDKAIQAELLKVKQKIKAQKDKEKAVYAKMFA
inactive: [1] 0.041 | filanesib 0 | zotarolimus 0.056 | idasanutlin -0.055 | alisertib -0.009 | [2] 0.093 | gefitinib 0.112 | [3] -0.091 | lapatinib -0.041 | pictilisib 0.039

PYGB (UniProt P11216)
inactive: [1] -0.024 | filanesib 0.035 | zotarolimus -0.023 | idasanutlin -0.013 | alisertib -0.019 | gefitinib -0.037 | [3] 0.028 | lapatinib -0.223 | pictilisib -0.164
active: [2] 0.237

PEX16 isoform 2 (UniProt Q9Y5Y5)
inactive: [1] 0.146 | filanesib -0.152 | zotarolimus 0.016 | idasanutlin -0.076 | alisertib -0.011 | [2] -0.227 | gefitinib -0.021 | [3] 0.193 | lapatinib 0.05 | pictilisib -0.089

PRMT8 (UniProt Q9NR22)
Sequence of UniProt Q9NR22 (Q9NR22 whole entry, looked up): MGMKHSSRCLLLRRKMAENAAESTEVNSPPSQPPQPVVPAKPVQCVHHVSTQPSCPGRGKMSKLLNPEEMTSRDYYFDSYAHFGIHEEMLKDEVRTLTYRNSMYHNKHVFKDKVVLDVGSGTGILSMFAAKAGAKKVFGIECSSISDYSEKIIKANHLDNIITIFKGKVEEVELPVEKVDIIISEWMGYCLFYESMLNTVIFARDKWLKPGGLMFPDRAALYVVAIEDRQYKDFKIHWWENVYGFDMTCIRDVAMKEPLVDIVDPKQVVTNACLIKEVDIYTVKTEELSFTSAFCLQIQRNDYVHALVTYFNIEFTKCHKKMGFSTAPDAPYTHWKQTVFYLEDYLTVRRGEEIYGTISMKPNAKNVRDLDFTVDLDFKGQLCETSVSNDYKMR
inactive: [1] -0.143 | filanesib -0.162 | zotarolimus -0.014 | idasanutlin -0.109 | alisertib -0.028 | [2] -0.019 | gefitinib 0.002 | [3] 0.042 | lapatinib 0.145 | pictilisib 0.025

PUM1 isoform 3 (UniProt Q14671)
inactive: [1] -0.003 | filanesib 0.007 | zotarolimus -0.023 | idasanutlin 0.006 | alisertib -0.039 | [2] -0.025 | gefitinib 0.025 | [3] -0.002 | lapatinib 0.004 | pictilisib -0.012

PARP1 (UniProt P09874)
inactive: [1] 0.091 | filanesib -0.043 | zotarolimus 0.048 | idasanutlin -0.047 | alisertib 0.039 | [2] 0.147 | gefitinib 0.062 | [3] -0.062 | lapatinib -0.082 | pictilisib 0.008
